A word on the AC50: it is the concentration at which the activity in the assay is half-maximal.

The record followed here is PubChem BioAssay (EPA / NIEHS).

Activity calls are given as the source filed them. How the source made its calls: active means hit-call score of the fitted dose curve at least 0.9, where 1 is the maximum; inactive means score below 0.9.

Read-out in the first test: Vascular cell adhesion molecule 1 (VCAM1), VCAM1 (gene 7412)
Briefly: BSK_LPS_VCAM1: BioMAP Diversity Plus: LPS Assay for Vascular cell adhesion molecule 1 (VCAM1) Biomarker Activity (AID 2283086). Particulars: primary human HUVEC with PBMC; actives raise or lower the signal. A digest of the protocol:
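Human umbilical vein endothelial cells co-cultured with PBMC and stimulated with LPS; VCAM-1 measured by ELISA 24 h after dosing. Bidirectional curve fitting against DMSO baseline; cytotoxicity tracked in parallel by SRB total-protein staining.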
Turning to `Cc1cc(C)nc(Nc2ccccc2)n1`, the outcome was inactive.
As for `CC(C)Nc1nc(Cl)nc(NC(C)C)n1`, the outcome was inactive.
Regarding `CO/N=C(/C1=NOCCO1)c1ccccc1Oc1ncnc(Oc2ccccc2Cl)c1F`, the outcome was inactive.
Consider `CNC(=O)Oc1cccc2ccccc12`, for which the AC50 was 9.39 µM (active).
Turning to `COC(=O)c1c(C(F)F)nc(C(F)(F)F)c(C2=NCCS2)c1CC(C)C`, the result was inactive.
`CC(C)(C)C(=O)C(Oc1ccc(Cl)cc1)n1cncn1` (configuration not stated): the outcome was inactive.
Same read-out and setting: under `Clc1nc(Cl)nc(Nc2ccccc2Cl)n1` stands “inactive”.
Turning to `CCCCOCN(C(=O)CCl)c1c(CC)cccc1CC`, the AC50 is 28.2 µM (active).
As for `CCOc1nc(F)cc2nc(S(=O)(=O)Nc3c(Cl)cccc3Cl)nn12`, the result was inactive.
Regarding `Cc1c(COC(=O)[C@@H]2[C@H](/C=C(\Cl)C(F)(F)F)C2(C)C)cccc1-c1ccccc1`, the result was inactive.
Take `Nc1c(Cl)c(Cl)nc(C(=O)O)c1Cl`: the result was inactive.
As to `O=C(O)c1c(Cl)ccc2cc(Cl)cnc12`, the result was inactive.
For the molecule `C=C(C)CN(CC)c1c([N+](=O)[O-])cc(C(F)(F)F)cc1[N+](=O)[O-]`, the AC50 was 20 µM (active).
In the case of `CC(C)NC(=O)N1CC(=O)N(c2cc(Cl)cc(Cl)c2)C1=O`, the outcome was inactive.
As to `Cc1ccc(N=CN(C)C=Nc2ccc(C)cc2C)c(C)c1`, the AC50 was 26.6 µM (active).
Turning to `CCOP(=S)(OCC)Oc1nc(Cl)n(C(C)C)n1`, the result was inactive.
Take `Cc1nc(N(C)C)nc(OC(=O)N(C)C)c1C`: the result was inactive.
In the case of `C=CCOC(=O)C(C)(C)OC(=O)c1cc(-n2c(=O)cc(C(F)(F)F)n(C)c2=O)ccc1Cl`, the outcome was inactive.
In the case of `Nc1cnn(-c2ccccc2)c(=O)c1Cl`, the result was inactive.
Still for that read-out and setting: under `CCN(CC)C(=O)C(C)Oc1cccc2ccccc12` (configuration not stated) stands “inactive”; under `Nc1c(Cl)c(F)nc(OCC(=O)O)c1Cl`, “inactive”.
On to `CCOP(=O)(OCC)Oc1nc(Cl)c(Cl)cc1Cl`, for which the AC50 was 16.7 µM (active).
`CSC(=O)c1c(C(F)F)nc(C(F)(F)F)c(C(=O)SC)c1CC(C)C`: the result was inactive.
Take `COP(=O)(OC)O/C(C)=C/C(=O)N(C)C`: the outcome was inactive.
For `COc1cc(OC)nc(NC(=O)NS(=O)(=O)c2ncccc2OCC(F)(F)F)n1`, the outcome was inactive.
Take `CN=C=S`: the outcome was inactive.
Still for that read-out and setting: next, `COc1cc(Cl)c(OC)cc1Cl`: “inactive”.
For the molecule `OC(c1ccc(Cl)cc1)(c1ccc(Cl)cc1)C(Cl)(Cl)Cl`, the AC50 was 29.3 µM (active).
As for `COC(=O)N(C(=O)N1CO[C@@]2(C(=O)OC)Cc3cc(Cl)ccc3C2=N1)c1ccc(OC(F)(F)F)cc1`, the outcome was inactive.
Consider `CC(C)C1(C)N=C(c2ncccc2C(=O)O)NC1=O` (configuration not stated), for which the outcome was inactive.
For the molecule `CN/C(=N\[N+](=O)[O-])NCc1cnc(Cl)s1`, the outcome was inactive.
Regarding `Cn1c(-c2ccccc2)cc(-c2ccccc2)[n+]1C`, the result was inactive.
`Clc1cccc(C(Cl)(Cl)Cl)n1`: the result was inactive.
For the molecule `COC(=O)NS(=O)(=O)c1ccc(N)cc1`, the result was inactive.
In the case of `Cc1cnc(C2=NC(C)(C(C)C)C(=O)N2)c(C(=O)O)c1` (configuration not stated), the outcome was inactive.
As to `O=C(Nc1ccccc1-c1ccc(Cl)cc1)c1cccnc1Cl`, the outcome was inactive.

Read-out in another test: CD38, CD38 (gene 952)
Briefly: BSK_SAg_CD38: BioMAP Diversity Plus: SAg Assay for CD38 Biomarker Activity (AID 2283087). Particulars: primary human HUVEC with PBMC; actives raise or lower the signal. A digest of the protocol:
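Human HUVEC plus PBMC co-culture stimulated with superantigen; CD38 measured by ELISA 24 h after chemical dosing. Fluorescence read-out, bidirectional fit against DMSO; cytotoxicity tracked in parallel by SRB and Alamar Blue.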
For the molecule `Cc1cc(C)nc(Nc2ccccc2)n1`, the AC50 is 20 µM (active).
As for `CC(C)Nc1nc(Cl)nc(NC(C)C)n1`, the result was inactive.
Regarding `CO/N=C(/C1=NOCCO1)c1ccccc1Oc1ncnc(Oc2ccccc2Cl)c1F`, the AC50 was 22.3 µM (active).
As for `CNC(=O)Oc1cccc2ccccc12`, the result was inactive.
As for `COC(=O)c1c(C(F)F)nc(C(F)(F)F)c(C2=NCCS2)c1CC(C)C`, the AC50 was 25.7 µM (active).
In the case of `CC(C)(C)C(=O)C(Oc1ccc(Cl)cc1)n1cncn1` (configuration not stated), the result was inactive.
Consider `Clc1nc(Cl)nc(Nc2ccccc2Cl)n1`, for which the outcome was inactive.
Consider `CCCCOCN(C(=O)CCl)c1c(CC)cccc1CC`, for which the AC50 was 29.4 µM (active).
Turning to `CCOc1nc(F)cc2nc(S(=O)(=O)Nc3c(Cl)cccc3Cl)nn12`, the result was inactive.
The same measure, in the same setting: next, `Cc1c(COC(=O)[C@@H]2[C@H](/C=C(\Cl)C(F)(F)F)C2(C)C)cccc1-c1ccccc1`: “inactive”; `Nc1c(Cl)c(Cl)nc(C(=O)O)c1Cl`: “inactive”; `O=C(O)c1c(Cl)ccc2cc(Cl)cnc12`: “inactive”.
With `C=C(C)CN(CC)c1c([N+](=O)[O-])cc(C(F)(F)F)cc1[N+](=O)[O-]`, the AC50 was 33.7 µM (active).
On to `CC(C)NC(=O)N1CC(=O)N(c2cc(Cl)cc(Cl)c2)C1=O`, for which the result was inactive.
As for `Cc1ccc(N=CN(C)C=Nc2ccc(C)cc2C)c(C)c1`, the AC50 was 29.1 µM (active).
Take `CCOP(=S)(OCC)Oc1nc(Cl)n(C(C)C)n1`: the result was inactive.
On the same count and under the same terms, under `Cc1nc(N(C)C)nc(OC(=O)N(C)C)c1C` stands “inactive”.
Turning to `C=CCOC(=O)C(C)(C)OC(=O)c1cc(-n2c(=O)cc(C(F)(F)F)n(C)c2=O)ccc1Cl`, the AC50 was 10.8 µM (active).
As to `Nc1cnn(-c2ccccc2)c(=O)c1Cl`, the result was inactive.
Regarding `CCN(CC)C(=O)C(C)Oc1cccc2ccccc12` (configuration not stated), the outcome was inactive.
Turning to `Nc1c(Cl)c(F)nc(OCC(=O)O)c1Cl`, the outcome was inactive.
Consider `CCOP(=O)(OCC)Oc1nc(Cl)c(Cl)cc1Cl`, for which the AC50 is 29.6 µM (active).
With `CSC(=O)c1c(C(F)F)nc(C(F)(F)F)c(C(=O)SC)c1CC(C)C`, the AC50 was 20.8 µM (active).
`COP(=O)(OC)O/C(C)=C/C(=O)N(C)C`: the result was inactive.
Regarding `COc1cc(OC)nc(NC(=O)NS(=O)(=O)c2ncccc2OCC(F)(F)F)n1`, the result was inactive.
`CN=C=S`: the AC50 was 10 µM (active).
As for `COc1cc(Cl)c(OC)cc1Cl`, the result was inactive.
Consider `OC(c1ccc(Cl)cc1)(c1ccc(Cl)cc1)C(Cl)(Cl)Cl`, for which the AC50 was 29.7 µM (active).
Consider `COC(=O)N(C(=O)N1CO[C@@]2(C(=O)OC)Cc3cc(Cl)ccc3C2=N1)c1ccc(OC(F)(F)F)cc1`, for which the AC50 is 5.95 µM (active).
With `CC(C)C1(C)N=C(c2ncccc2C(=O)O)NC1=O` (configuration not stated), the outcome was inactive.
On to `CN/C(=N\[N+](=O)[O-])NCc1cnc(Cl)s1`, for which the result was inactive.
Take `Cn1c(-c2ccccc2)cc(-c2ccccc2)[n+]1C`: the AC50 was 2.68 µM (active).
Regarding `Clc1cccc(C(Cl)(Cl)Cl)n1`, the result was inactive.
With `COC(=O)NS(=O)(=O)c1ccc(N)cc1`, the result was inactive.
Consider `Cc1cnc(C2=NC(C)(C(C)C)C(=O)N2)c(C(=O)O)c1` (configuration not stated), for which the outcome was inactive.
For the molecule `O=C(Nc1ccccc1-c1ccc(Cl)cc1)c1cccnc1Cl`, the outcome was inactive.
